Measured values from PubChem BioAssay (NCATS).
“And” between values parts separate entries of the source, which are not always exact repeats. Equal values may be shown once. Records with an inconclusive call do not appear. Where a call stands in place of a potency, no number is given. The source made the active and inactive calls. Unless noted, calls come from the whole dose curve; as a rule, active = well fitted curve in the direction sought with a large enough effect; inconclusive = small, poorly fitted or top-dose-only effect, or another doubt; inactive = no such curve, though single readings can be large; an effect the other way counts as inactive or inconclusive.

Tests used:
[1] = Quantitative high throughput screen for delayed death inhibitors of the malarial parasite plastid, 96 hour incubation (AID 488745); note: nearly all actives have a fitted effect of over 70% in size; note: potency is the fitted concentration of half-maximal effect
Outline: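 Infected erythrocytes were added to compound in Albumax-supplemented RPMI 1640 at 0.1% parasitemia and 2% hematocrit (final), incubated 96 h at 37 C under 5% CO2, then luciferase reagent was added and luminescence measured.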

[2] = Quantitative high throughput screen for delayed death inhibitors of the malarial parasite plastid, 48 hour incubation (AID 488752); note: nearly all actives have a fitted effect of over 65% in size; note: potency is the fitted concentration of half-maximal effect
Outline: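 Readout is firefly luciferase luminescence from a reporter integrated into the parasite genome, with lower signal taken as inhibited growth. Infected red cells (0.1% parasitemia, 2% hematocrit final) are cultured with compound for one 48 h cycle at 37 C.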

[3] = biological target: Thioredoxin reductase 1, cytoplasmic (Rattus norvegicus) (UniProt O89049); experiment: qHTS Assay for Substrates of Mammalian Selenoprotein Thioredoxin Reductase 1 (TrxR1) (AID 488772);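 note: NADPH fluorescence in the first read after selenite addition and not the 8 min delta; series mostly up to about 57 µM; a drop in NADPH fluorescence below the no-compound background marks a TrxR1 substrate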
Outline: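 Quantitative HTS in Tris-HCl buffer at pH 7.5 with EDTA and Tween-20, using rat TrxR1, 400 uM NADPH and 400 uM selenite (final). A fall in initial NADPH fluorescence relative to background marked substrate behaviour.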

[4] = biological target: Thioredoxin reductase 1, cytoplasmic (Rattus norvegicus) (UniProt O89049); experiment: qHTS Assay for Inhibitors of Mammalian Selenoprotein Thioredoxin Reductase 1 (TrxR1) (AID 488773); details: Potency: inhibition; note: nearly all actives have a fitted effect of over 40% in size; note: potency is the fitted concentration of half-maximal effect
Outline: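 Steps: enzyme (90 nM) plus NADPH (400 uM final), 5 min at ~22 deg C; compound added, 15 min; selenite (400 uM final) added; fluorescence followed for 8 min. Concentration-response curves derived from the normalized delta values.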

[5] = biological target: Flap endonuclease 1 (Homo sapiens) (UniProt P39748); experiment: qHTS Validation Assay for the Inhibitors of Human Flap endonuclease 1 (FEN1) (AID 488816); note: potency is the fitted concentration of half-maximal effect
Outline: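 Readings taken at 0 and 15 min after starting the reaction with 50 nM (final) substrate supplied the signal. Compounds had first sat with 10 nM FEN1 reagent for 15 min at room temperature. Values come from Hill-equation concentration-response fits.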

[6] = biological target: M-phase phosphoprotein 8 (Homo sapiens) (UniProt Q99549); experiment: qHTS Validation Assay for Inhibitors for MPP8 Chromodomain Interactions with Methylated Histone Tails (AID 488949); note: nearly all actives have a fitted effect of over 55% in size; note: potency is the fitted concentration of half-maximal effect
Outline: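 MPP8 (50 nM) was pre-bound to 50 nM biotinylated H3(1-18)K9me3 peptide in PBS pH 7.4 with 0.01% Tween-20. Compounds were then added for 30 min at room temperature, and complex disruption was read by AlphaScreen with streptavidin donor and nickel-chelate acceptor beads.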

[7] = biological target: Chromobox protein homolog 1 (Homo sapiens) (UniProt P83916); experiment: qHTS Validation Assay for Inhibitors of HP1-beta Chromodomain Interactions with Methylated Histone Tails (AID 488953); note: nearly all actives have a fitted effect of over 50% in size; note: potency is the fitted concentration of half-maximal effect
Outline: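 50 nM HP1-beta + 50 nM biotin-H3(1-18)K9me3, PBS pH 7.4, 0.01% Tween-20, 30 min RT; compound added, 30 min RT; AlphaScreen beads 10 ug/mL final, 30 min dark; luminescence read.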

[8] = biological target: Methanococcus maripaludis chaperonin (MmCpn) (UniProt Q6LX38); experiment: High-Throughput Screening for Modulators of Cytosolic Chaperonin Activity: MmCpn Primary Screen (AID 488978);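 note: 50 nM MmCpn enzyme hydrolysing 30 µM ATP at 37 °C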
Outline: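 MmCpn at 50 nM final was preincubated 5 min at RT with compound. ATP was then added at 30 uM final for 10 min at 37 C. ADP formed was detected by Transcreener HTRF (665/590 nm).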

[9] = biological target: Transient receptor potential cation channel subfamily V member 1 (Homo sapiens) (UniProt Q8NER1); experiment: HTS Assay for Compounds that Act as Enhancers of the Vanilloid Receptor 1 (AID 488979)
Outline: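 Calcium influx kinetics via Fluo-8 (480/520 nm) in TRPV1-expressing cells, 2000/well cultured overnight at 35.5C. Compound-alone read 3 min (agonist phase), followed by EC20 capsaicin challenge for 2 min (enhancer phase).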

[10] = biological target: Thyrotropin receptor (Homo sapiens) (UniProt P16473); experiment: qHTS Assay for Antagonists of the Thyroid Stimulating Hormone Receptor (AID 488980); note: series mostly up to about 58 µM
Outline: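 TSHR-transfected HEK293 cells (2000/well) in HEPES-buffered HBSS with 70 uM RO 20-1724 were stimulated with 4 nM TSH (EC80, final) in the presence of compound. cAMP was measured by HTRF competition after lysis and 30 min at RT.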

[11] = biological target: D(1A) dopamine receptor (Homo sapiens) (UniProt P21728); experiment: HTS Assay for Allosteric Agonists of the Human D1 Dopamine Receptor: Primary Screen for Agonists (AID 488981)
Outline: (§1)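 Calcium flux in an inducible, force-coupled HEK293 Trex D1 line (overnight at 30 C): agonist mode is the 180 s kinetic read after compound; potentiator mode is the following 180 s read after dopamine at EC20.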

[12] = biological target: D(1A) dopamine receptor (Homo sapiens) (UniProt P21728); experiment: HTS Assay for Allosteric Agonists of the Human D1 Dopamine Receptor: Primary Screen for Potentiators (AID 488982)
Outline: as §1

[13] = Validation screen for small molecules that induce genotoxicity in human embryonic kidney (HEK293T) cells expressing luciferase-tagged ELG1 (AID 493106)
Outline: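 Luminescence from an ELG1-luciferase fusion serves as the read-out, rising when genetic stress elevates ELG1 protein. HEK293T reporter cells (2,000 per well) received 23 nL compound, incubated 16 hr at 37 °C, then ONE-Glo for 30 min at room temperature.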

[14] = biological target: ATPase family AAA domain-containing protein 5 (Homo sapiens) (UniProt Q96QE3); experiment: Validation screen for small molecules that inhibit ELG1-dependent DNA repair in human embryonic kidney (HEK293T) cells expressing luciferase-tagged ELG1 (AID 493107);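 note: cells co-treated with the DNA-damaging agent 5-fluorouridine alongside compound; series mostly up to about 46 µM; inhibitors lower the ELG1-luciferase luminescence signal; nearly all actives have a fitted effect of over 70% in size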
Outline: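 Luminescence from ONE-Glo, developed 30 min at room temperature, served as read-out of ELG1-luciferase levels. Beforehand, reporter HEK293T cells received 5-fluorouridine plus test compound for 16 hr at 37 °C.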

[15] = biological target: Thyrotropin-releasing hormone receptor (Homo sapiens) (UniProt P34981); experiment: qHTS for Small Molecule Agonists and Allosteric Enhancers of Human TRH Receptor: Validation Screen for Agonists (AID 493127;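 active = calcium activation more than 3 SD above the typical response in the agonist read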;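 note: intracellular calcium rise by fluo-8 fluorescence before TRH EC20 addition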); details: TRH receptor agonist cell assay; at 2 µM; stronger effect = higher value
Outline: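 Cells 2000/well, 10% FCS, 18 h 33.5C/5% CO2 → fluo-8 Ca dye, RT 30 min–1.5 h → FDSS baseline 10 × 1 s → compound added → 230 cycles (1 s/cycle) agonist mode. TRH controls.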

[16] = Nrf2 qHTS screen for inhibitors: Validation (AID 493153; active = well fitted inhibition curve with a large enough effect in the main read-out, with a control signal flat, not every such curve was filed as active); details: Potency: luciferase luminescence; viability change: measured here: cytotoxicity max response
Outline: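 Luminescence from an ARE-firefly luciferase reporter in A549 cells gives Nrf2 inhibition; an earlier CellTiter-Fluor fluorescent read flags cytotoxicity. Cells in 5% FBS OPTI-MEM received compound dilution series for 18-24 h at 37°C.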

[17] = qHTS for Inhibitors of Cell Surface uPA Generation: Validation Assay (AID 493164)
Outline: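 RAW 264.7 cells (4000/well) were plated overnight, then exposed for 18 h at 37 C, 5% CO2 to compounds in a 7-point 1:5 titration (2.45 nM–38.3 uM final). Intracellular ATP was read by ATP-Lite luminescence.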

[18] = biological target: D(1A) dopamine receptor (Homo sapiens) (UniProt P21728); experiment: HTS Assay for Allosteric Agonists of the Human D1 Dopamine Receptor: Primary Screen for Antagonists (AID 488983);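 note: calcium flux response to an EC80 dopamine challenge measured with no-wash dye; nearly all actives have a fitted effect of over 65% in size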
Outline: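 Cells are induced with tetracycline and incubated overnight at 30 C, then loaded with calcium dye for 30 to 90 minutes at room temperature. Compound addition is followed by a 180 s read, then an EC80 dopamine addition and another 180 s read.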

[19] = biological target: Tyrosyl-DNA phosphodiesterase 1 (Homo sapiens) (UniProt Q9NUW8); experiment: Confirmation Assay for Inhibitors of Tyrosyl-DNA Phosphodiesterase (TDP1) (AID 489007); details: recombinant human TDP1 enzymatic activity, dose-response; note: potency is the fitted concentration of half-maximal effect; nearly all actives have a fitted effect of over 40% in size
Outline: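 Tdp1 1 nM + cpd, 15 min RT; add biotin/phosphotyrosine-FITC oligo 15 nM, 5 min RT; add AS donor/acceptor beads 10 ug/ml, 10 min RT; read AlphaScreen. No-enzyme wells = max signal.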

Sequence of Chromobox protein homolog 1 (Homo sapiens) (P83916 whole entry, looked up): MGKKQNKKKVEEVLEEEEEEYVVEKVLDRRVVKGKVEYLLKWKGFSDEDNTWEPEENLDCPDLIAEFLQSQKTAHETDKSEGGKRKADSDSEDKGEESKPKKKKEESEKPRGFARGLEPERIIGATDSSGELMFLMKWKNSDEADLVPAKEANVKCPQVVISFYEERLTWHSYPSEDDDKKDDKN
Sequence of Flap endonuclease 1 (Homo sapiens) (P39748 whole entry, looked up): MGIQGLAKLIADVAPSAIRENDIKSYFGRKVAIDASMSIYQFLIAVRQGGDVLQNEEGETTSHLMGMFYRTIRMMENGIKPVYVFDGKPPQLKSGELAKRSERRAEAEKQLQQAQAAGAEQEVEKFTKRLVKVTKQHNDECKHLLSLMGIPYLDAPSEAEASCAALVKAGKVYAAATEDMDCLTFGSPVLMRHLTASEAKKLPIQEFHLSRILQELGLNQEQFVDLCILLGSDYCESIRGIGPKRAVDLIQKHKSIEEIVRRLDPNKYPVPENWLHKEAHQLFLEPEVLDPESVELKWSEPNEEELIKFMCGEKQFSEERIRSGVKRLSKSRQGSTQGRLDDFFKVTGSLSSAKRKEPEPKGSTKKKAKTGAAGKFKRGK
Sequence of ATPase family AAA domain-containing protein 5 (Homo sapiens) (Q96QE3 whole entry, looked up, the tested form may be a part): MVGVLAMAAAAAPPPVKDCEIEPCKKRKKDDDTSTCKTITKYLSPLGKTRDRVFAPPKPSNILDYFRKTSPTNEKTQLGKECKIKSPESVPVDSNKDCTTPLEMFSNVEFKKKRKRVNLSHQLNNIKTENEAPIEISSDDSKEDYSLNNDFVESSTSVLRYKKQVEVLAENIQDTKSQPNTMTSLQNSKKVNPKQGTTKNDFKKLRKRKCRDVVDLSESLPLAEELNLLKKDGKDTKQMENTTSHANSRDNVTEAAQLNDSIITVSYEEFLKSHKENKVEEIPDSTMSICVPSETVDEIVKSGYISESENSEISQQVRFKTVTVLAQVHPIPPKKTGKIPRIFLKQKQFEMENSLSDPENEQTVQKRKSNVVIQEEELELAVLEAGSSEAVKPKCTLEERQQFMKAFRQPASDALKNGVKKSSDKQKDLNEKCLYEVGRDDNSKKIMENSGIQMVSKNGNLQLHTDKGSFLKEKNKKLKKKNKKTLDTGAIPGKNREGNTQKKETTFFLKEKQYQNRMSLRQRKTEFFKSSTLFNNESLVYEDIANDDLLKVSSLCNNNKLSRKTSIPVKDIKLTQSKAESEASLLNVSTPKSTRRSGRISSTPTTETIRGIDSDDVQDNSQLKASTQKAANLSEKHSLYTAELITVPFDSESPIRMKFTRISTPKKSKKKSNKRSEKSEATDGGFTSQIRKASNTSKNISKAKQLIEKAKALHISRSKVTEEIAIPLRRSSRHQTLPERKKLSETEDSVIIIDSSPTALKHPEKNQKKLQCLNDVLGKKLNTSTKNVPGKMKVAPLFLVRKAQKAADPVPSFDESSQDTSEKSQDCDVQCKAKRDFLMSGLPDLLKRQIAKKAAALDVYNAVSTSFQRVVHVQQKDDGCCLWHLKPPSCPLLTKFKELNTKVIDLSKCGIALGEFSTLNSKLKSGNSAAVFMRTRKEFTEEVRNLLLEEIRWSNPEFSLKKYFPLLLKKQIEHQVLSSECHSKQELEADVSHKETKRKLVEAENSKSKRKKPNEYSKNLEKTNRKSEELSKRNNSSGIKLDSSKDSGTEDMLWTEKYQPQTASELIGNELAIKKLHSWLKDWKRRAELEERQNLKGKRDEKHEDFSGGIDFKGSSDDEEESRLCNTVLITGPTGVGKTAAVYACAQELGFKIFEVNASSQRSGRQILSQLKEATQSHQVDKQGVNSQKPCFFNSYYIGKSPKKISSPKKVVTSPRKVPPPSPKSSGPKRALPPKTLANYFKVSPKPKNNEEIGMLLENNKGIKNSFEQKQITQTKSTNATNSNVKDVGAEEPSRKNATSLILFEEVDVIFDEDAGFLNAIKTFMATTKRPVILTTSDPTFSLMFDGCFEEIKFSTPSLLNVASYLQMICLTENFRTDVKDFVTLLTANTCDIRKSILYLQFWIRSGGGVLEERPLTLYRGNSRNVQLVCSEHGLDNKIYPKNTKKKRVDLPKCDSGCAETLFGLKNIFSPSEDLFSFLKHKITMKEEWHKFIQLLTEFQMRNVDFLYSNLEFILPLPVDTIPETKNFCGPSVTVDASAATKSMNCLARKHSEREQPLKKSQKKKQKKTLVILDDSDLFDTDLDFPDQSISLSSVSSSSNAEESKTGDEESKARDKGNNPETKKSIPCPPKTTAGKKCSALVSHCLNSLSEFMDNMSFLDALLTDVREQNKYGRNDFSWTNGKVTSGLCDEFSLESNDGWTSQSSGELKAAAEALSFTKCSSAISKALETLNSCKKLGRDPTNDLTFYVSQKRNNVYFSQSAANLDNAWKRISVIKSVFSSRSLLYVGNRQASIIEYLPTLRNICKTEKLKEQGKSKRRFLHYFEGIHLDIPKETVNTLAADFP
Sequence of Thyrotropin-releasing hormone receptor (Homo sapiens) (P34981 whole entry, looked up): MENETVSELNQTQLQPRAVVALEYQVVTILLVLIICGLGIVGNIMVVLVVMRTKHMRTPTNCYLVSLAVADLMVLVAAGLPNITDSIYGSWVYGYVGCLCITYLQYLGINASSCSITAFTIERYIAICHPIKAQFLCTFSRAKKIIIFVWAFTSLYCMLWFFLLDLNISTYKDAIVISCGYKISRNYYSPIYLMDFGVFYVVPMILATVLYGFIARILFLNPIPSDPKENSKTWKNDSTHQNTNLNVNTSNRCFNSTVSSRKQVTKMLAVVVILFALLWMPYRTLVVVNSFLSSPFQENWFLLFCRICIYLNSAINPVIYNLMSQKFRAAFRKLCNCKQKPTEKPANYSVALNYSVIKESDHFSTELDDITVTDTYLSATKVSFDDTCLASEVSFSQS
Sequence of D(1A) dopamine receptor (Homo sapiens) (P21728 whole entry, looked up): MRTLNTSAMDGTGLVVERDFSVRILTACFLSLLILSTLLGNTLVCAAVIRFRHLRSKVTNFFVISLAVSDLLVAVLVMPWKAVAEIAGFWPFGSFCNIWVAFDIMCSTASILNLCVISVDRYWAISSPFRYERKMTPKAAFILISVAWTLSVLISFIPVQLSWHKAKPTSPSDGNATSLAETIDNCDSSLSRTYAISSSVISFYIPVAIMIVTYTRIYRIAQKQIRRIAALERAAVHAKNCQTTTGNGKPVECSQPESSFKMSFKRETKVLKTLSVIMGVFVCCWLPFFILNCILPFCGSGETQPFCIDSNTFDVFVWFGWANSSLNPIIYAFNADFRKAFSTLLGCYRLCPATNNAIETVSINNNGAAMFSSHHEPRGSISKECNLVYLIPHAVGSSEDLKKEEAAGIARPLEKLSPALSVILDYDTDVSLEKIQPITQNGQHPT
Sequence of Thioredoxin reductase 1, cytoplasmic (Rattus norvegicus) (O89049 whole entry, looked up): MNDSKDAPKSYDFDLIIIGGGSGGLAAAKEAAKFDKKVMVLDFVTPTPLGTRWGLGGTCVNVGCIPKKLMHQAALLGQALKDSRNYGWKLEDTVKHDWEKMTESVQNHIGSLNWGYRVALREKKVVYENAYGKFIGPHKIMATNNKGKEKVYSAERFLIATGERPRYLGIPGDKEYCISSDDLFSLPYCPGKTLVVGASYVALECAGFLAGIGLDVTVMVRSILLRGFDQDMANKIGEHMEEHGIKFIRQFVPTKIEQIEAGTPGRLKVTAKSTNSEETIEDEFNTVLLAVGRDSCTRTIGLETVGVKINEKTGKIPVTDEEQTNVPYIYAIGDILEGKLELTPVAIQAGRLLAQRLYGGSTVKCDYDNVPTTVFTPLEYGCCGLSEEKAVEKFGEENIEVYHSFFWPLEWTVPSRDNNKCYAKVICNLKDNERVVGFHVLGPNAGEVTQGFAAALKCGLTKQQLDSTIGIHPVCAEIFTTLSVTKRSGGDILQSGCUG
Sequence of M-phase phosphoprotein 8 (Homo sapiens) (Q99549 whole entry, looked up): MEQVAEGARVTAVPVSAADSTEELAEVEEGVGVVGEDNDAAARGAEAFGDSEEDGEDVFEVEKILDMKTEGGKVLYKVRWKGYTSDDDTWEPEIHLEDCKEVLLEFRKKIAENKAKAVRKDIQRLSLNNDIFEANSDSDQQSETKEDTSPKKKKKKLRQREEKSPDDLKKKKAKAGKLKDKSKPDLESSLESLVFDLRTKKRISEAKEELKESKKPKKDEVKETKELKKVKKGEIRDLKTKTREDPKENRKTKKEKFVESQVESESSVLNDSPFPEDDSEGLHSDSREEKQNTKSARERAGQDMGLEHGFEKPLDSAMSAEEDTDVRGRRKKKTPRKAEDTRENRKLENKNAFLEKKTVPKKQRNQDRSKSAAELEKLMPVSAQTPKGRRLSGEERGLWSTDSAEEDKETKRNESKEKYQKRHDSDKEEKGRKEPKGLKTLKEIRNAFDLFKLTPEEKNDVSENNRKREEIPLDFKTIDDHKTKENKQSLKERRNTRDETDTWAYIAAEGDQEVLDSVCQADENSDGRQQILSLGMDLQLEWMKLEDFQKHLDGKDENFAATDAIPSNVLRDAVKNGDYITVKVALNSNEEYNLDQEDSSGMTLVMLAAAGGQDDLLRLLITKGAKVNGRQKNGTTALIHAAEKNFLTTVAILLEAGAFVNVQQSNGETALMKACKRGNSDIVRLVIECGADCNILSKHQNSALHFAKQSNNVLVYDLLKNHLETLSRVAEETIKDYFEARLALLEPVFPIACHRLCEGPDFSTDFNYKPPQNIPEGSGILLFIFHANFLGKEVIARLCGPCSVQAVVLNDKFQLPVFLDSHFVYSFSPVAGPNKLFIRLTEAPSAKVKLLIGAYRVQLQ

c1ccc2c(N3CCNCC3)cccc2c1
Potency [1]: inactive
Potency [2]: inactive
outcome [3]: inactive
Potency [4]: inactive
Potency [5]: inactive
Potency [6]: inactive
Potency [7]: inactive
outcome [8]: inactive
outcome [9]: inactive
outcome [10]: inactive
Potency [11]: inactive
Potency [12]: inactive
Potency [13]: inactive
Potency [14]: inactive
activation [15]: 1.75% (inactive)
Potency [16]: inactive
viability change [16]: 3.18%
outcome [17]: inactive

CCCN(CCC)CCc1c[nH]c2ccc(C(N)=O)cc12
Potency [1]: inactive
Potency [2]: inactive
outcome [3]: inactive
Potency [4]: inactive
Potency [5]: inactive
Potency [6]: inactive
Potency [7]: inactive
outcome [8]: inactive
outcome [9]: inactive
outcome [10]: inactive
Potency [11]: inactive
Potency [18]: inactive
Potency [13]: inactive
Potency [14]: inactive
activation [15]: 0% (inactive)
Potency [16]: inactive
viability change [16]: 1.24%

O=C(O)c1cc[c]([Hg][Cl])cc1
Potency [1]: 2080 nM (active)
Potency [2]: 4150 nM (active)
outcome [3]: inactive
Potency [4]: 299 nM (active)
Potency [5]: inactive
Potency [6]: 5.32 µM (active)
Potency [7]: 39800 nM (active)
outcome [8]: inactive
outcome [9]: inactive
outcome [10]: inactive
Potency [11]: inactive
Potency [12]: inactive
Potency [18]: inactive
Potency [19]: 56200 nM (active)
Potency [13]: inactive
Potency [16]: inactive
viability change [16]: -2.02%
outcome [17]: inactive

CN(C(=O)Cc1ccc(Cl)c(Cl)c1)C(CN1CCCC1)c1cccc(OCC(=O)O)c1 (stereo not drawn)
Potency [1]: inactive
Potency [2]: inactive
outcome [3]: inactive
Potency [4]: inactive
Potency [5]: inactive
Potency [6]: inactive
Potency [7]: inactive
outcome [8]: inactive
outcome [9]: inactive
outcome [10]: inactive
Potency [11]: inactive
Potency [12]: inactive
Potency [18]: inactive
Potency [13]: inactive
Potency [14]: inactive
activation [15]: 0.25% (inactive)
Potency [16]: inactive
viability change [16]: -6.12%
outcome [17]: inactive

CN(N=O)c1ccc(O)c(O)c1
Potency [1]: inactive
Potency [2]: inactive
outcome [3]: inactive
Potency [4]: 947 nM (active)
Potency [5]: 2670 nM (active)
Potency [6]: 2.51 µM (active) and 2.38 µM (active)
Potency [7]: 1580 nM (active)
outcome [8]: inactive
outcome [9]: inactive
outcome [10]: inactive
Potency [11]: inactive
Potency [12]: inactive
Potency [18]: inactive
Potency [13]: inactive
Potency [14]: inactive
Potency [16]: inactive
viability change [16]: 0.531%
outcome [17]: inactive

NCCc1ccc(S(=O)(=O)F)cc1
Potency [1]: inactive
Potency [2]: inactive
outcome [3]: inactive
Potency [4]: inactive
Potency [5]: inactive
Potency [6]: inactive
Potency [7]: inactive
outcome [8]: inactive
outcome [9]: inactive
outcome [10]: inactive
Potency [11]: inactive
Potency [12]: inactive
Potency [18]: inactive
Potency [13]: inactive
Potency [16]: inactive
viability change [16]: -2.23%

NC(=O)COc1c(F)cc(SCCNS(=O)(=O)c2ccccc2)cc1F
Potency [1]: inactive
Potency [2]: inactive
outcome [3]: inactive
Potency [4]: inactive
Potency [5]: inactive
Potency [6]: inactive
Potency [7]: inactive
outcome [8]: inactive
outcome [9]: inactive
outcome [10]: inactive
Potency [11]: inactive
Potency [12]: inactive
Potency [18]: inactive
Potency [13]: inactive
Potency [14]: inactive
activation [15]: 0% (inactive)
outcome [17]: inactive
